From paper PMC7862700, “An all-to-all approach to the identification of sequence-specific readers for epigenetic DNA modifications on cytosine”

How the values were obtained:
Assay in all cases: DAPPL (digital affinity profiling via proximity ligation, sequencing); 10 mM Tris-HCl pH 7.5, 50 mM NaCl, 1 mM DTT, 4% glycerol, room temperature, 30 min; GST-TFs on glutathione beads, 16-mer random dsDNA library, 0.1% formaldehyde crosslink after washing; high values mean tight binding
Conditions in all cases: protein: recombinant; tags: N-terminal GST; dsDNA, one strand shown
[1] = target: T1, FEV (Homo sapiens, UniProt Q99581 1-238)
T1 sequence: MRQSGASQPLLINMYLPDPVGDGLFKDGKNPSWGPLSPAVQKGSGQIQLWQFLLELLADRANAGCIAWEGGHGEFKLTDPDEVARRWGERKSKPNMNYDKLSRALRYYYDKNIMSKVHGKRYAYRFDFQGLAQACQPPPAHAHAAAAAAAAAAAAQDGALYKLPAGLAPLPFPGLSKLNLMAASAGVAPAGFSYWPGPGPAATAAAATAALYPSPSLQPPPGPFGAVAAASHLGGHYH
Method in brief: (§1)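 Yeast served to express human transcription factors as GST fusions, which were then captured on glutathione beads and labelled with DNA barcodes. Pooled with a tag-only sample, they were incubated with 200 nmole of a 16-mer random double-stranded DNA library for 30 min at room temperature in Tris/NaCl/DTT/glycerol buffer, washed, crosslinked with 0.1% formaldehyde, ligated by proximity, amplified by PCR and sequenced. Dividing each hexamer's read frequency for a factor by its frequency for the tag-only sample gives the binding signal.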

[2] = target: ETV5 (Homo sapiens, UniProt P41161 1-510)
Method in brief: as §1

[3] = target: T2, SPIC (Homo sapiens, UniProt Q8N5J4 1-248)
T2 sequence: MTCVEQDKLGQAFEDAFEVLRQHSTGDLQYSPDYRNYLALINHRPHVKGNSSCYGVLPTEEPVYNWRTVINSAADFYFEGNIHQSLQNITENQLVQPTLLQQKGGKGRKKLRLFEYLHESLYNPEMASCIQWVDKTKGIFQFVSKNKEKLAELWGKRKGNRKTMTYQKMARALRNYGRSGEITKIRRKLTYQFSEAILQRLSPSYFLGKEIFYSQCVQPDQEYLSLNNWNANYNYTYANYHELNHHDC
Method in brief: as §1

[4] = target: ELF4 (Homo sapiens, UniProt Q99607 1-663)
Method in brief: as §1

[5] = target: T3, ELK4 (Homo sapiens, UniProt P28324-2 1-405)
T3 sequence: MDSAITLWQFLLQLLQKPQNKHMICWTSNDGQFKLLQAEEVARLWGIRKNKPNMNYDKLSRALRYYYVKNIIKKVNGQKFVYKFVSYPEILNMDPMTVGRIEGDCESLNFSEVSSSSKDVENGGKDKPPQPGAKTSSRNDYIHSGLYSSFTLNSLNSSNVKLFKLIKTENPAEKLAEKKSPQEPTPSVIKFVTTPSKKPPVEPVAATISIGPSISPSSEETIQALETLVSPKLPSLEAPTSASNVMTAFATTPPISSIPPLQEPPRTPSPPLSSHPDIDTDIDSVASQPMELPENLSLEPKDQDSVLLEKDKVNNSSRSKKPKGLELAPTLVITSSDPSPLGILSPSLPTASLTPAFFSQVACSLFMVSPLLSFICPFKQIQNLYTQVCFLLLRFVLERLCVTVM
Method in brief: as §1

[6] = target: T4, ETV2 (Homo sapiens, UniProt O00321 1-342)
T4 sequence: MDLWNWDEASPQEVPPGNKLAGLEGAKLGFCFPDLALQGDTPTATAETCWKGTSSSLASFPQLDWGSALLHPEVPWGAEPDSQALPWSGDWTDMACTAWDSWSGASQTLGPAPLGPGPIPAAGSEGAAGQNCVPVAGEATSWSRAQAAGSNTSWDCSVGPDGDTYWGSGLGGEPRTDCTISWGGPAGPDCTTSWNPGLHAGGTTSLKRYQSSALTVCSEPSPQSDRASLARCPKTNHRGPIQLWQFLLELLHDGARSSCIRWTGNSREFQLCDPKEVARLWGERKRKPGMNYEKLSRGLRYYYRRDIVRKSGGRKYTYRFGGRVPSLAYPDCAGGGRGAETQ
Method in brief: as §1

[7] = target: T5, ELF3 (Homo sapiens, UniProt P78545 1-371)
T5 sequence: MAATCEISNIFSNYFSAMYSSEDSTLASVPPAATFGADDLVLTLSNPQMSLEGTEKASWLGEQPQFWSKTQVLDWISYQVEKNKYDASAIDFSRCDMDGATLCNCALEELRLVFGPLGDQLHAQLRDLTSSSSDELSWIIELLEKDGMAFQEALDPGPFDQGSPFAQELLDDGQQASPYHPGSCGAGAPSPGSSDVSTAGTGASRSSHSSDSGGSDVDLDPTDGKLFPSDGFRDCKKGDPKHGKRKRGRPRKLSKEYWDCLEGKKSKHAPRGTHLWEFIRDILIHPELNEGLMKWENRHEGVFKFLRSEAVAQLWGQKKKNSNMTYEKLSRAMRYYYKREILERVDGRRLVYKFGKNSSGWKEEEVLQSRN
Method in brief: as §1

[8] = target: ETV1 (Homo sapiens, UniProt P50549 1-477)
Method in brief: as §1

[9] = target: T6, ERF (Homo sapiens, UniProt P50548 1-548)
T6 sequence: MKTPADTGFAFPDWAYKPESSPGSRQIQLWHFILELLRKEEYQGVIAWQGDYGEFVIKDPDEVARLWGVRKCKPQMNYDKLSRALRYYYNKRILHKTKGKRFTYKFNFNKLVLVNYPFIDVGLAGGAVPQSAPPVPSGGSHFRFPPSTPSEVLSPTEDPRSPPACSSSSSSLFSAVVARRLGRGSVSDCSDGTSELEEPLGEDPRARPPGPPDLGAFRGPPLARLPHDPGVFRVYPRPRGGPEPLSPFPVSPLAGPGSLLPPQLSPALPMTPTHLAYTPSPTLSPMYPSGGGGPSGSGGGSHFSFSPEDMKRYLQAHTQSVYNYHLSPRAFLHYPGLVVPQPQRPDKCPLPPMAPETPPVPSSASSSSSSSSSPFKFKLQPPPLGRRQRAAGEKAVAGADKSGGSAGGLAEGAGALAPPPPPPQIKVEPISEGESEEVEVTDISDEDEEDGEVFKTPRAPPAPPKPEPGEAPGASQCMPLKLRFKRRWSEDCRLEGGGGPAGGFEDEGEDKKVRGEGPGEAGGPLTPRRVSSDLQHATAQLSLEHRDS
Method in brief: as §1

[10] = target: T7, ETV3L (Homo sapiens, UniProt Q6ZN32 1-361)
T7 sequence: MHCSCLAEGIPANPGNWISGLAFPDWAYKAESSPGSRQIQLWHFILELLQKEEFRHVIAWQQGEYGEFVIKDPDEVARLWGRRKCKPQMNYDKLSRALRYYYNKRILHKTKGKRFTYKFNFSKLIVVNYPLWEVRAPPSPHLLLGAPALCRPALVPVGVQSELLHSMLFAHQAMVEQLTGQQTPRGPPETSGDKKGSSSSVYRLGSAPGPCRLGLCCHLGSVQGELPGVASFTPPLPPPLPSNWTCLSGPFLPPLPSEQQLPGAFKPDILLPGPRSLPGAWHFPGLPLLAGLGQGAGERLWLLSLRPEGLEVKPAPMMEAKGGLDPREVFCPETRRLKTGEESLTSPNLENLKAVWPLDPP
Method in brief: as §1

[11] = target: T8, ETS2 (Homo sapiens, UniProt P15036 1-469)
T8 sequence: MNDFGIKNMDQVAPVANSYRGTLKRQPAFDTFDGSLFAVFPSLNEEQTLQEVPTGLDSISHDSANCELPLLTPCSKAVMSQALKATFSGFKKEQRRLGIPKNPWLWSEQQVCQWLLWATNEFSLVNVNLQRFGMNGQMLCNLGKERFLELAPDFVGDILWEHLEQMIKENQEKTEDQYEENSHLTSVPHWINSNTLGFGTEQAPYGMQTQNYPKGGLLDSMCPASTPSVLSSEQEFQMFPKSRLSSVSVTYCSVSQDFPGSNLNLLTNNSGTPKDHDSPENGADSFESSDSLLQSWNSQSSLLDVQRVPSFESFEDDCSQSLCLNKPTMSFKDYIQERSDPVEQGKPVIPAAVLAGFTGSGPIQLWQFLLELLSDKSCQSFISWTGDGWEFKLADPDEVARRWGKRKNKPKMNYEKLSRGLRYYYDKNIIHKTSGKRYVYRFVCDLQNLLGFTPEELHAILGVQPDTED
Method in brief: as §1

[12] = target: T9, SPDEF (Homo sapiens, UniProt O95238 1-335)
T9 sequence: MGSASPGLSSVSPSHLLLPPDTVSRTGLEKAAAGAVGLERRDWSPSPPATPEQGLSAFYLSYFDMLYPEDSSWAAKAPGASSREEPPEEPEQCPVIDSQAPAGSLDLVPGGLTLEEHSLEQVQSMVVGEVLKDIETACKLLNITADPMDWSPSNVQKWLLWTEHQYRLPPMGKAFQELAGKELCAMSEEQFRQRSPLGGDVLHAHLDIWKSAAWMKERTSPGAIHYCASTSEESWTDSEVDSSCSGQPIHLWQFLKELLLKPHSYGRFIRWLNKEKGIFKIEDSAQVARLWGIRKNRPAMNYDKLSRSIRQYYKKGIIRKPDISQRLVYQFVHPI
Method in brief: as §1

[13] = target: T10, ETV7 (Homo sapiens, UniProt Q9Y603 1-341)
T10 sequence: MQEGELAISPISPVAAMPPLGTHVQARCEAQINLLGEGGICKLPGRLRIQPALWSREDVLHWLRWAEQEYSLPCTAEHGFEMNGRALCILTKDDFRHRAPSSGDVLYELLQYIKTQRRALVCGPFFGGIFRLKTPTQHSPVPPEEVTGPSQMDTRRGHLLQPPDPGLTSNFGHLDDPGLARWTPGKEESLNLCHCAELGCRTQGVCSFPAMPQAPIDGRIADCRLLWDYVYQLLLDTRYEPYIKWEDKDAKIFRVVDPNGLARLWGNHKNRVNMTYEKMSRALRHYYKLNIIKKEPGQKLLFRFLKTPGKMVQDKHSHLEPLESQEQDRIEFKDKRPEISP
Method in brief: as §1

[14] = target: T11, ELF5 (Homo sapiens, UniProt Q9UKW6-2 1-255)
T11 sequence: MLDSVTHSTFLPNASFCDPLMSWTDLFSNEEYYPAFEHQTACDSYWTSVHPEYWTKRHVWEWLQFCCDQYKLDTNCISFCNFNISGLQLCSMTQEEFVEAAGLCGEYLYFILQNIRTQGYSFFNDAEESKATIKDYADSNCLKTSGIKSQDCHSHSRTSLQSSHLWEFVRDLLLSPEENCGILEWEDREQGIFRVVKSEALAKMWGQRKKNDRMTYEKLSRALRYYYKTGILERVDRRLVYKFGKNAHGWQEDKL
Method in brief: as §1

[15] = target: T12, ETV3 (Homo sapiens, UniProt P41162-2 1-143)
T12 sequence: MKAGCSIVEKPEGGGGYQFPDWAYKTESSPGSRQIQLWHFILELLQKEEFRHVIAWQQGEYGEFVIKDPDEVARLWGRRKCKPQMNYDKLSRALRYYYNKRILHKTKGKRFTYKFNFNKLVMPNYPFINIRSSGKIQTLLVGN
Method in brief: as §1

[16] = target: ETV6 (Homo sapiens, UniProt P41212 1-452)
Method in brief: as §1

Sequence of ELF4 (Q99607 whole entry): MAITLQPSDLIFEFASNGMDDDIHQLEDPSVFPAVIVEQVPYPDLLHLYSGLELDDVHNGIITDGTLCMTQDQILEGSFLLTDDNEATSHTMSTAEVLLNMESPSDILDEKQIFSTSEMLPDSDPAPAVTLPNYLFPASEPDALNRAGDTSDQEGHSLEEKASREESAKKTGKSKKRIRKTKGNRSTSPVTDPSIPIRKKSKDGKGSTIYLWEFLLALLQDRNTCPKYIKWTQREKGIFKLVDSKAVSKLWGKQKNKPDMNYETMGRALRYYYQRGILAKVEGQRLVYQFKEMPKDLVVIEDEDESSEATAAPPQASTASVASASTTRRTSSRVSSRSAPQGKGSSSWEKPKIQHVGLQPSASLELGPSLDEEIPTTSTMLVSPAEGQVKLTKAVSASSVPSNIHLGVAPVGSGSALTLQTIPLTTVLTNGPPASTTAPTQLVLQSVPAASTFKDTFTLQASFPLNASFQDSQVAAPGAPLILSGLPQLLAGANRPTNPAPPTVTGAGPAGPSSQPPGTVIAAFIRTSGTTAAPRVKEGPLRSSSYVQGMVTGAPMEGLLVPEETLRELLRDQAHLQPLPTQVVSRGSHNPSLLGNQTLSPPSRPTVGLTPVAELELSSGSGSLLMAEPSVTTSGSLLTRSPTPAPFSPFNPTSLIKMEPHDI
Sequence of ETV5 (P41161 whole entry): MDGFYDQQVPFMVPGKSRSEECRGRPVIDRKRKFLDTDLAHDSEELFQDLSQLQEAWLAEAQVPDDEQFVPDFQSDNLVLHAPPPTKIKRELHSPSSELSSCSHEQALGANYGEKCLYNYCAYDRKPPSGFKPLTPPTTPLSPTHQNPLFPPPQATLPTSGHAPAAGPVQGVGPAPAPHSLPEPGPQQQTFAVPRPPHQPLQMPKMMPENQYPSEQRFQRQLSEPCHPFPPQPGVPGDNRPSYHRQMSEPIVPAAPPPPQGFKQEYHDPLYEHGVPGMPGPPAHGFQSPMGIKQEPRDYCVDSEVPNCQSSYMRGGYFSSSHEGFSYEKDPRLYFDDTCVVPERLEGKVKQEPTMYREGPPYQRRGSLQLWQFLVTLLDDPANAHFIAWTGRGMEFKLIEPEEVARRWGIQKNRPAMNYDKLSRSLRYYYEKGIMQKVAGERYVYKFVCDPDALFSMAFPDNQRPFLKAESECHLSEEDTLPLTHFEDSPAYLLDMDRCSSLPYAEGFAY
Sequence of ETV1 (P50549 whole entry): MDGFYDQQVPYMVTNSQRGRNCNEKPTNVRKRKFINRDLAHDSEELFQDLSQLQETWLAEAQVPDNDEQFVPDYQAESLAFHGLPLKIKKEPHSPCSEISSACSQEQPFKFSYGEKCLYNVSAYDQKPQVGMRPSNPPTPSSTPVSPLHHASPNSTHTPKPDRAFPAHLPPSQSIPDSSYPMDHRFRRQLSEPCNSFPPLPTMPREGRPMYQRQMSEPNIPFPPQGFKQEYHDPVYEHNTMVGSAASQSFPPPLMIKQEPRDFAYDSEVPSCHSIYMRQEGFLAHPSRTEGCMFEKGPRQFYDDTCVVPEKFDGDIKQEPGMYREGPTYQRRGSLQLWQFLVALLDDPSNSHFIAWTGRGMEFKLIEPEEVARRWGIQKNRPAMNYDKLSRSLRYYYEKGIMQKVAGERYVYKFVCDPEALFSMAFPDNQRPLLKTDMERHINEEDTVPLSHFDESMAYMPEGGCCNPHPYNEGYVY
Sequence of ETV6 (P41212 whole entry): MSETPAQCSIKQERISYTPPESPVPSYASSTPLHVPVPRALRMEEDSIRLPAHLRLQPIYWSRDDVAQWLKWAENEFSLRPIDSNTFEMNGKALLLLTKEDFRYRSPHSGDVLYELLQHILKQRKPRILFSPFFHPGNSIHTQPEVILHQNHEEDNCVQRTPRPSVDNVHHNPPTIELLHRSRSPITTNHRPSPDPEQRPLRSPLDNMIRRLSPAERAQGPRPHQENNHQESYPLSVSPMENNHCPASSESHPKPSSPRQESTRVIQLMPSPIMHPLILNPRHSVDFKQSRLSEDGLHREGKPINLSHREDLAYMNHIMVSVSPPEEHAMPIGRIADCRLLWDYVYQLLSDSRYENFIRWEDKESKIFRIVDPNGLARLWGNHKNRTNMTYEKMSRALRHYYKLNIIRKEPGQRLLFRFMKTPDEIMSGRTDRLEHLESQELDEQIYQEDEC

Sequence | binding signal [1] | binding signal [2] | binding signal [3] | binding signal [4] | binding signal [5] | binding signal [6] | binding signal [7] | binding signal [8] | binding signal [9] | binding signal [10] | binding signal [11] | binding signal [12] | binding signal [13] | binding signal [14] | binding signal [15] | binding signal [16]
CGTCCG | 1.48 fold enrichment (6-mer frequency, TF over GST control) | 1.23 fold enrichment (6-mer frequency, TF over GST control) | 1.37 fold enrichment (6-mer frequency, TF over GST control) | 1.26 fold enrichment (6-mer frequency, TF over GST control) | 1.17 fold enrichment (6-mer frequency, TF over GST control) | 1.16 fold enrichment (6-mer frequency, TF over GST control) | 1.26 fold enrichment (6-mer frequency, TF over GST control) | 1.38 fold enrichment (6-mer frequency, TF over GST control) | 1.32 fold enrichment (6-mer frequency, TF over GST control) | 1.19 fold enrichment (6-mer frequency, TF over GST control) | 1.28 fold enrichment (6-mer frequency, TF over GST control) | 1.48 fold enrichment (6-mer frequency, TF over GST control) | 1.37 fold enrichment (6-mer frequency, TF over GST control) | 1.44 fold enrichment (6-mer frequency, TF over GST control) | 1.22 fold enrichment (6-mer frequency, TF over GST control) | 1.34 fold enrichment (6-mer frequency, TF over GST control)
AACAGG | 1.16 fold enrichment (6-mer frequency, TF over GST control) | 1.27 fold enrichment (6-mer frequency, TF over GST control) | 1.15 fold enrichment (6-mer frequency, TF over GST control) | 1.08 fold enrichment (6-mer frequency, TF over GST control) | 1.09 fold enrichment (6-mer frequency, TF over GST control) | 1.03 fold enrichment (6-mer frequency, TF over GST control) | 1.15 fold enrichment (6-mer frequency, TF over GST control) | 1.18 fold enrichment (6-mer frequency, TF over GST control) | 1.16 fold enrichment (6-mer frequency, TF over GST control) | 1.15 fold enrichment (6-mer frequency, TF over GST control) | 1.13 fold enrichment (6-mer frequency, TF over GST control) | 1.31 fold enrichment (6-mer frequency, TF over GST control) | 1.15 fold enrichment (6-mer frequency, TF over GST control) | 1.24 fold enrichment (6-mer frequency, TF over GST control) | 1.25 fold enrichment (6-mer frequency, TF over GST control) | 1.29 fold enrichment (6-mer frequency, TF over GST control)
